Our source for the growth values is PubChem BioAssay (NCI).

Common to all, as to assay: NCI-60 one-dose screen, 48 h (100 = growth as untreated, 0 = no growth, -100 = all killed)
For one experiment, the system named is SK-MEL-2 melanoma. The conditions noted are these: 10 µM unless noted.
Another experiment has as its system EKVX NSCLC. The conditions noted are these: 10 µM unless noted.
The next experiment has as its system SN12C renal. As to conditions: 10 µM unless noted.
For the next experiment, the system named is TK-10 renal. The conditions noted are these: 10 µM unless noted.
Another experiment relates to ACHN renal. As to conditions: 10 µM unless noted.
The next experiment has as its system A498 renal. The conditions noted are these: 10 µM unless noted.
The subject of another experiment is CCRF-CEM leukemia. As to conditions: 10 µM unless noted.
In the next experiment the test system is MOLT-4 leukemia. As to conditions: 10 µM unless noted.
The next experiment concerns SR leukemia. As to conditions: 10 µM unless noted.
The test system of another experiment is RPMI-8226 leukemia. As to conditions: 10 µM unless noted.
In a further experiment the test system is OVCAR-8 ovarian. The conditions noted are these: 10 µM unless noted.
The subject of another experiment is OVCAR-5 ovarian. As to conditions: 10 µM unless noted.
In another experiment the test system is OVCAR-4 ovarian. As to conditions: 10 µM.
Another experiment deals with SK-OV-3 ovarian. As to conditions: 10 µM unless noted.
The test system of another experiment is IGROV1 ovarian. As to conditions: 10 µM unless noted.
Another experiment relates to OVCAR-3 ovarian. The conditions noted are these: 10 µM unless noted.
The subject of another experiment is HS 578T breast. As to conditions: 10 µM unless noted.
In a further experiment the test system is NCI/ADR-RES ovarian. As to conditions: 10 µM unless noted.
Another experiment concerns CAKI-1 renal. The conditions noted are these: 10 µM unless noted.

Each structure is given as a SMILES string. This is part of a sample that, as a whole, favours compounds with a hit. Of some 83,000 tested, about 20% had one in any assay.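 The endpoint reported here, percent growth, reads 100 for growth as untreated, 0 for no net growth and -100 for all cells dead.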 Values without a mark were called inactive. The source made the active and inactive calls. How the source made its calls: active means growth percent below 10; inactive means the rest.

Consider `CCn1cc(-c2ccnc(NCCNS(=O)(=O)c3ccc(Br)cc3)c2)c(-c2cccc(OC)c2)n1`, for which the growth is 90.8% with SK-MEL-2 melanoma; 77% with EKVX NSCLC; 77% in the experiment with SN12C renal; 83.2% with TK-10 renal; 82.6% in the experiment with ACHN renal; 66.2% with A498 renal. Moreover, the growth with CCRF-CEM leukemia is 43.2%; with MOLT-4 leukemia it was 34.8%; with SR leukemia it was 42.2%; with RPMI-8226 leukemia, 25%; in the experiment with OVCAR-8 ovarian, 63.5%; in the experiment with OVCAR-5 ovarian, 97.6%. Also, the growth was 55.3% in the experiment with OVCAR-4 ovarian; 76.6% in the experiment with SK-OV-3 ovarian; 60.8% in the experiment with IGROV1 ovarian; 78.3% in the experiment with OVCAR-3 ovarian; 78.5% in the experiment on HS 578T breast; 73.9% in the experiment with NCI/ADR-RES ovarian.
`O=c1cc(-c2ccccc2)oc2c(O)c(O)ccc12`: the growth in the experiment with SK-MEL-2 melanoma is 85.4%; in the experiment on EKVX NSCLC it was 90%; in the experiment on SN12C renal, 68.7%; in the experiment with TK-10 renal, 75.2%; with ACHN renal, 40.1%; with CAKI-1 renal it was 37.4%. Further, the growth with A498 renal is 73.1%; in the experiment with CCRF-CEM leukemia, 41.6%; in the experiment with MOLT-4 leukemia, 55.9%; in the experiment on SR leukemia, 36.6%; with RPMI-8226 leukemia, 45.6%; in the experiment on OVCAR-8 ovarian, 52.8%. In addition, the growth in the experiment with OVCAR-5 ovarian was 62.9%; in the experiment on OVCAR-4 ovarian it was 61.6%; with SK-OV-3 ovarian it was 76.7%; in the experiment with OVCAR-3 ovarian, 5.27% (active); in the experiment on HS 578T breast, 91.4%.
`Nc1nc(SCc2cccc([N+](=O)[O-])c2)c2[nH]cnc2n1`: the growth with SK-MEL-2 melanoma is 96%; with EKVX NSCLC, 90.9%; with SN12C renal, 94.9%; in the experiment on TK-10 renal, 90.4%; in the experiment on ACHN renal, 99.6%; in the experiment with CAKI-1 renal it was 84%. Besides, the growth in the experiment on A498 renal was 82.1%; with CCRF-CEM leukemia, 95%; with MOLT-4 leukemia, 91.4%; in the experiment with SR leukemia it was 95.6%; with RPMI-8226 leukemia, 91.8%; in the experiment with OVCAR-8 ovarian it was 96.5%. In addition, the growth in the experiment with OVCAR-5 ovarian was 101%; with OVCAR-4 ovarian it was 99.3%; with SK-OV-3 ovarian, 109%; in the experiment on IGROV1 ovarian, 89.2%; in the experiment with HS 578T breast, 99.9%; in the experiment with NCI/ADR-RES ovarian it was 97.6%.
Take `Nn1c(Nc2ccc(S(=O)(=O)Nc3ncccn3)cc2)nnc(/C=C/c2c(O)ccc3ccccc23)c1=O`: the growth in the experiment with SK-MEL-2 melanoma was 89.2%; in the experiment on EKVX NSCLC, 90.9%; in the experiment on SN12C renal, 96.8%; in the experiment with TK-10 renal, 120%; with ACHN renal, 91.9%; in the experiment on CAKI-1 renal it was 98.4%. Also, the growth was 93.2% with A498 renal; 79.3% with CCRF-CEM leukemia; 70.7% in the experiment with MOLT-4 leukemia; 89.7% in the experiment with SR leukemia; 72.4% in the experiment with RPMI-8226 leukemia; 93.4% in the experiment on OVCAR-8 ovarian. Besides, the growth in the experiment on OVCAR-4 ovarian is 75.8%; with SK-OV-3 ovarian it was 84.2%; in the experiment with IGROV1 ovarian, 82.9%; in the experiment with OVCAR-3 ovarian it was 80.1%; with HS 578T breast it was 94.9%; with NCI/ADR-RES ovarian it was 94.6%.
Consider `O=C(NNc1ccc(-c2ccccc2)nn1)c1ccc(F)cc1`, for which the growth in the experiment on SK-MEL-2 melanoma is 108%; in the experiment on EKVX NSCLC, 78.4%; in the experiment on SN12C renal it was 95.1%; with TK-10 renal it was 82.9%; in the experiment on ACHN renal, 90.9%; in the experiment with CAKI-1 renal, 61.8%. For the same molecule, the growth with A498 renal was 67.6%; with CCRF-CEM leukemia it was 108%; with MOLT-4 leukemia, 96.2%; in the experiment with SR leukemia, 92%; with RPMI-8226 leukemia, 99.7%; with OVCAR-8 ovarian, 98.6%. Further, the growth with OVCAR-5 ovarian is 94.2%; in the experiment with OVCAR-4 ovarian, 94.8%; in the experiment with IGROV1 ovarian, 97%; in the experiment with OVCAR-3 ovarian it was 103%; in the experiment on HS 578T breast, 101%; in the experiment with NCI/ADR-RES ovarian, 93.3%.
Turning to `COc1ccc(C2CC(c3cc(OC)c(OC)c(OC)c3)=NN2C(C)=O)cc1OCC(=O)Nc1nc2ccc(C(F)(F)F)cc2s1` (centres undefined), the growth in the experiment on SK-MEL-2 melanoma is 92.3%; in the experiment with EKVX NSCLC it was 83.4%; in the experiment with SN12C renal, 63%; in the experiment with TK-10 renal, 57.1%; with ACHN renal, 40.4%; in the experiment on CAKI-1 renal, 57.9%. In addition, the growth with A498 renal was 54.1%; with CCRF-CEM leukemia, 72.5%; with MOLT-4 leukemia it was 60%; with SR leukemia, 63.4%; in the experiment with RPMI-8226 leukemia, 42%; in the experiment with OVCAR-8 ovarian, 62.3%. The growth was 117% with OVCAR-5 ovarian; 69.5% in the experiment with OVCAR-4 ovarian; 97% in the experiment on SK-OV-3 ovarian; 67.1% in the experiment with OVCAR-3 ovarian; 26.4% in the experiment with HS 578T breast; 63% in the experiment with NCI/ADR-RES ovarian.
With `CCCC(NC(=O)OCc1ccccc1)C(=O)O` (centres undefined), the growth with SK-MEL-2 melanoma was 128%; in the experiment with EKVX NSCLC it was 96.5%; with SN12C renal, 74.3%; with TK-10 renal, 117%; with ACHN renal, 108%; in the experiment with CAKI-1 renal, 82.9%. In addition, the growth in the experiment with A498 renal is 80%; in the experiment with CCRF-CEM leukemia it was 118%; in the experiment on MOLT-4 leukemia, 111%; in the experiment with SR leukemia it was 121%; with RPMI-8226 leukemia, 68.7%; in the experiment on OVCAR-8 ovarian, 93.5%. Also, the growth was 94.8% with OVCAR-5 ovarian; 106% with OVCAR-4 ovarian; 119% with SK-OV-3 ovarian; 106% in the experiment on OVCAR-3 ovarian; 71.9% in the experiment on HS 578T breast; 60.4% with NCI/ADR-RES ovarian.
Consider `O=C(Nc1cccnc1)c1ccc2ccc3ccc(C(=O)Nc4cccnc4)nc3c2n1`, for which the growth with SK-MEL-2 melanoma was 25.8%; in the experiment with EKVX NSCLC, 54.4%; with SN12C renal, 32.4%; in the experiment on TK-10 renal, 37.1%; in the experiment with ACHN renal it was 23.3%; in the experiment on CAKI-1 renal it was 10.7%. The growth is -39.1% (active) with A498 renal; 28.5% in the experiment on CCRF-CEM leukemia; 32.1% with MOLT-4 leukemia; 42.6% with SR leukemia; 18.7% with RPMI-8226 leukemia; 22.6% with OVCAR-8 ovarian. The growth was 36.9% with OVCAR-5 ovarian; 47.6% with SK-OV-3 ovarian; 15.4% in the experiment with IGROV1 ovarian; 23.3% in the experiment with OVCAR-3 ovarian; 46.4% with HS 578T breast; 79.8% in the experiment with NCI/ADR-RES ovarian.
As to `O=C1/C(=C/c2cccc(OCc3ccccc3)c2)Oc2cc(OCCN3CCCCC3)ccc21`, the growth with SK-MEL-2 melanoma was 134%; in the experiment with EKVX NSCLC, 87.6%; with SN12C renal it was 81.9%; with TK-10 renal, 118%; in the experiment on ACHN renal, 97.6%; in the experiment on CAKI-1 renal, 84.4%. Further, the growth in the experiment with A498 renal is 81.7%; in the experiment on CCRF-CEM leukemia, 53.8%; in the experiment with MOLT-4 leukemia it was 82.4%; in the experiment with SR leukemia, -20.5% (active); in the experiment on RPMI-8226 leukemia, 20.8%; in the experiment with OVCAR-8 ovarian, 92%. Moreover, the growth in the experiment on OVCAR-5 ovarian is 81.4%; in the experiment on SK-OV-3 ovarian it was 121%; in the experiment on IGROV1 ovarian it was 71.5%; in the experiment with OVCAR-3 ovarian, 86.3%; with NCI/ADR-RES ovarian it was 82.7%.
In the case of `COc1cc(-c2cc(-c3ccc(Nc4ncnc5cc(Cl)ccc45)cc3)nc(N3CCCCC3)n2)cc(OC)c1OC`, the growth in the experiment with SK-MEL-2 melanoma was 91%; in the experiment with EKVX NSCLC, 102%; with SN12C renal, 90.9%; in the experiment with TK-10 renal, 111%; in the experiment on ACHN renal, 96.8%; in the experiment on CAKI-1 renal, 93.1%. In addition, the growth in the experiment on A498 renal was 89.5%; in the experiment on CCRF-CEM leukemia, 107%; with MOLT-4 leukemia it was 90.8%; in the experiment on SR leukemia, 90.9%; in the experiment on RPMI-8226 leukemia it was 109%; in the experiment with OVCAR-8 ovarian, 88.9%. Further, the growth is 96.1% with OVCAR-5 ovarian; 106% in the experiment on OVCAR-4 ovarian; 90.5% in the experiment with IGROV1 ovarian; 107% in the experiment on OVCAR-3 ovarian; 98.7% in the experiment with HS 578T breast.
Regarding `CC1=C/C(=C(\c2cc(C)c(O)c(C(=O)O)c2)c2c(Cl)cccc2Cl)C=C(C(=O)O)C1=O`, the growth is 104% with SK-MEL-2 melanoma; 95.3% in the experiment with EKVX NSCLC; 97.1% with SN12C renal; 108% in the experiment with TK-10 renal; 92.7% in the experiment on ACHN renal; 88.1% in the experiment with CAKI-1 renal. For the same molecule, the growth with A498 renal was 110%; with CCRF-CEM leukemia it was 103%; in the experiment with MOLT-4 leukemia, 102%; in the experiment with SR leukemia, 102%; in the experiment with RPMI-8226 leukemia it was 102%; in the experiment on OVCAR-8 ovarian, 100%. Besides, the growth in the experiment with OVCAR-5 ovarian is 106%; in the experiment with SK-OV-3 ovarian, 93.3%; with IGROV1 ovarian, 101%; with HS 578T breast it was 99.2%; in the experiment with NCI/ADR-RES ovarian, 99.9%.
